Screens from PubChem.
In the library only some 19% were active in any assay of this set; here they are far more common.
HT1080 IDH1KD tx: toxicity to HT-1080 IDH1 knockdown cells (counter line) | Potency, µM (series often up to 46.1 µM), for the others: at the top dose activity, negative = toxicity, usual class: cytotoxic | HT-1080 IDH1 knockdown viability, ATP luminescence, 48 h | AID 686971 | 360,000 compounds, 2% hits;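 also: potency is read from the fitted curve at half-maximal effect; 0% = DMSO wells and -100% = cell-free medium wells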
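Knockdown cells (IDH1KD HT-1080) received compounds 2 h after plating at 750 cells/well and were kept 48 h at 37 °C in 5% FBS RPMI. A CellTiter-Glo luminescence read gave % activity for curve fitting.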
DT40 TDP1 CPT: DT40-hTDP1 cell growth loss with CPT; 420,000 compounds, 12% hits; Potency, µM (highest dose often 46.2 µM), without a hit: at the highest dose activity change, negative = growth inhibition, actives largely listed as inhibitors; chicken DT40 Tdp1-/-;hTDP1 cells + 20 nM CPT, ATP luminescence, 48 h; also: potency is read from the fitted curve at half-maximal effect; nearly all actives have a fitted effect of over 55% in size
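Cell growth measured by CellTiter-Glo luminescence after a minimum 48 h, 37 C compound exposure with 20 nM CPT in Tdp1-knockout DT40 cells stably expressing hTDP1, seeded 400/well; qHTS titration format.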
TDP1 cell noCPT: qHTS for Inhibitors of human tyrosyl-DNA phosphodiesterase 1 (TDP1): qHTS in cells in absence of CPT; DT40 Tdp1-/- hTDP1 cells, no CPT, ATP luminescence, 48 h; Potency, µM (series often up to 46.2 µM), inactives show at the top dose activity change, negative = growth inhibition, most hits filed as inhibitors; 420,000 compounds, 15% hits; AID 686978, 2013; also: potency is read from the fitted curve at half-maximal effect; nearly all actives have a fitted effect of over 55% in size
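A cellular qHTS used chicken DT40 cells lacking endogenous Tdp1 but carrying stably transfected human TDP1. Compounds were applied without camptothecin, and cell growth kinetics were judged by ATP-dependent luminescence after ≥48 hr.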
HT1080-NT tox: kills 2HG-producing HT-1080-NT fibrosarcoma cells; HT-1080-NT fibrosarcoma viability, CellTiter-Glo ATP luminescence, 48 h; Potency, µM (series often up to 46.1 µM), for the others: at the top dose activity, negative = less viability, actives largely listed as cytotoxic; 360,000 compounds, 1.6% hits; AID 686970;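 also: NT is the 2HG producing partner of a matched IDH1 knockdown line; potency is read from the fitted curve at half-maximal effect; 0% = DMSO-treated cells and -100% = media-only wells without cells; nearly all actives have a fitted effect of over 55% in size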
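HT-1080-NT fibrosarcoma cells (2HG-overproducing), 750 cells/well in RPMI with 5% FBS, dosed after 2 h and incubated 48 h at 37C. CellTiter-Glo luminescence normalized to DMSO and no-cell wells; concentration-response curves fitted and classed.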
IL1B secr inh: blocks inflammasome-driven IL-1 beta release. THP-1 LPS/ATP IL-1B secretion, AlphaLISA, 16 h; hits give low values. activity change, % at 57.5 µM. 360,000 compounds, 4.7% hits; in the data active = activity change below about -50%; inconclusive = mostly about -30% to -49%
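Secreted IL-1B measured by AlphaLISA bead assay after 16 h compound exposure of THP-1 cells; compounds (final up to 57.5 uM) added 1 h before LPS (250 ng/mL) and ATP (1.25 mM) stimulation; lower signal means less secretion.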
Starred values were filed as active, the others as inactive; u = inconclusive; x = no result given; [ ] = dose if it differs, or a comment. Unless noted, calls follow the shape of the dose curve; as a rule, active = well fitted curve in the direction sought with a large enough effect; inconclusive = small, poorly fitted or top-dose-only effect, or another doubt; inactive = no such curve, though single readings can be large; an effect the other way counts as inactive or inconclusive. Unless noted, % is scaled to controls: 0 for no effect and ±100 for the full control effect.

SMILES | HT1080 IDH1KD tx | DT40 TDP1 CPT | TDP1 cell noCPT | HT1080-NT tox | IL1B secr inh
CCN(CC)c1ccc(/C=N/NC(=O)c2ccc3nc[nH]c3c2)c(O)c1 | 2.1µM* | 18µM* | u | u | 135
COc1ccc(NS(=O)(=O)c2cccc3cccnc23)cc1Cl | -20% | u | 21µM* | -11% | -13
O=C(NNC(=S)NC(=O)c1ccc(Br)cc1)c1cccc([N+](=O)[O-])c1 | u | 18µM* | 16µM* | u | 34
C[C@H](CO)N1C[C@H](C)[C@@H](CN(C)S(=O)(=O)c2ccc(F)cc2)Oc2ccc(NC(=O)C3CCCCC3)cc2C1=O | 4% | u | 16µM* | 0% | -23
CCCOc1ccc(F)cc1-c1cc(C(=O)NCc2cccc(C(F)(F)F)c2)[nH]n1 | u | 21µM* | 18µM* | u | -25
CN1C(=O)OC2(C)CCc3ccccc3C12C (configuration not stated) | -3% | -4% | -7% | 9% | 11
CCCCn1c(N)c(NCC)c(=O)[nH]c1=O | -2% | u | 23µM* | 14% | 32
CCOC(=O)c1c(C)oc2nc(C)nc(NCC3CCN(Cc4cc(C)ccc4C)CC3)c12 | x | -9% | -20% | x | x
Nc1c(-c2ccc(Cl)cc2)cnc2c(-c3ccccc3)cnn12 | -6% | -25% | -15% | -8% | 9
CCC/C(O)=C1\C(=O)CC(c2ccccc2)CC1=NCCc1c(C)[nH]c2ccccc12 (configuration not stated) | -8% | u | u | 8% | u
Cc1cc(C)c2sc(N(CCN(C)C)C(=O)c3cc(Cl)sc3Cl)nc2c1 | -8% | u | u | 0% | -20
Cc1ccccc1NC(=O)Nc1ccccc1C(N)=O | -1% | 10µM* | u | 0% | -10
Cc1ccc(C(=O)COC(=O)C(Cc2c[nH]c3ccccc23)NC(=O)c2ccc(C(C)(C)C)cc2)cc1 (configuration not stated) | x | 18µM* | 23µM* | x | x
O=C(NC12CC3CC(CC(C3)C1)C2)C1CC(=O)N(c2ccc(Br)cc2)C1 (configuration not stated) | 7% | 13µM* | 23µM* | 3% | 5
O=C(Nc1ccc(OCC(F)(F)C(F)F)cc1)c1ccncc1 | -27% | u | u | -3% | 2
CCCN1CCN(C(=O)c2cnn(-c3ncc4c(n3)-c3ccccc3CCC4)c2COC)CC1 | x | 15%[9.04 µM] | -18% | x | x
CO[C@H]1[C@H](NC(=O)c2ccsc2)c2ccccc2C12CCN(Cc1cc3ccccc3o1)CC2 | x | -11%[9.04 µM] | u | x | x
CC(NC(=O)[C@H](C)NC(=O)[C@@H]1CSC2c3ccccc3C(=O)N21)c1ccccc1 (some centres not stated) | 2% | -30% | 8% | -1% | 17
COc1ccccc1CCC(=O)NNC(=O)c1cccs1 | 8% | 6% | -18% | 4% | 14
Cc1ccc(Sc2ncnc(N)c2[N+](=O)[O-])cc1 | 0% | -26% | u | -20% | -27
COc1ccc(C)cc1NC(=O)CN1CCN(c2ccccc2F)CC1 | -2%[9.24 µM] | u | 13µM* | -4% | -4
CC(C)NC(=O)Cn1c(=O)n(CC(=O)N2CCCCC2)c(=O)c2sccc21 | -1% | 7% | 4% | 1% | 7
CCCN(CC(=O)Nc1ccccc1C)C(=O)c1ccc(COc2ccccc2)cc1 | -19% | 23µM* | u | -9% | -5
O=C(CN1CCCCC1)Nc1nc(-c2ccc(Cl)cc2)cs1 | 3% | u | -2% | 13% | -82*
Cn1nc(N)nc1N1CCN(c2ccc(F)cc2)CC1 | 16% | -1% | 2% | 17% | -13
SMILES | HT1080 IDH1KD tx | DT40 TDP1 CPT | TDP1 cell noCPT | HT1080-NT tox | IL1B secr inh
Cc1ccc(-c2cc(-c3ccccc3Cl)[nH]n2)c(O)c1 | 11µM* | u | u | u | 1
CC(C)N(C(=O)COC(=O)c1ccc([N+](=O)[O-])cc1)c1ccccc1 | -1% | -8% | -4% | 8% | 22
CC(=O)Nc1cccc2ccc(O)cc12 | 6% | -1% | -8% | 5% | -10
COc1ccc(N2CCN(C(=O)c3oc4c(c3C)C(=O)CCC4)CC2)cc1 | -7% | -28% | -22% | 2% | -4
O=C(Nc1nnc(S(=O)(=O)N2CCCC2)s1)c1ccccc1F | 1% | -6% | u | -2% | -59*
COCCNCc1ccc(Cl)cc1Cl | 5% | -2% | 30% | -1% | -16
C=C1C=C(C(F)F)n2ncc(C(=O)N3CCCCC3)c2N1 | x | -10% | 2% | x | x
CCOC(=O)/C(=N\Nc1ccccc1[N+](=O)[O-])c1csc(N)n1 | -1% | u | u | -2% | -26
CCOC(=O)c1ccc(Nc2nn3c(=O)c4ccccc4nc3s2)cc1 | x | -5% | -5% | x | x
COc1cc(OC)c(-c2nnc(-c3ccc(OC)c(OC)c3OC)o2)cc1OC | -14% | 14µM* | 13µM* | -15% | -29
COc1ccc(C)cc1NC(=O)COC(=O)c1c(-c2ccccc2)noc1C | -8% | 23µM* | 23µM* | -3% | u
COc1cccc(/C=C2\Sc3ccc(C(=O)NCc4cccnc4)cc3N(C)C2=O)c1 | -29% | u | u | -9% | -82*
Clc1cccc(Cl)c1C[n+]1cccc2ccccc21 | u | 2.1µM* | 2.1µM* | u | -7
CN1CCN(c2ncc3nc(-c4cccs4)c(=O)n(Cc4ccc(F)cc4)c3n2)CC1 | x | 13µM* | u | x | x
Cc1cc(N2C(=O)C3C4c5ccccc5C(c5ccccc54)C3C2=O)no1 (configuration not stated) | 3% | 12µM* | 10µM* | 8% | 16
COc1ccc(-c2cc(-c3ccccc3O)[nH]n2)cc1 | u | -14% | u | u | -6
O=C(Oc1ccc2ccccc2c1)C1CCC1 | 2% | -13% | -24% | 4% | 28
CCCCCCCCCCOC(=O)Cn1c(COc2ccc(Cl)cc2)[n+](C)c2ccccc21 | -22% | 4.1µM* | 4.6µM* | -24% | -72*
CC(C)CC(CO)N1CCN(C(=O)c2ccccc2)CCC1=O (configuration not stated) | 7% | -23% | 0% | 13% | 3
COCn1ccnc1C(O)(c1ccc(OC)cc1)c1ccc(OC)cc1 | 8% | 0% | 3% | 14% | 0
Cn1c(=O)c2c(nc(CN3CCc4ccccc4C3)n2Cc2ccc(Cl)cc2)n(C)c1=O | 5% | -18% | -4% | -1% | 10
CCC(C(=O)Nc1cc(C)cc(C)n1)c1ccccc1 (configuration not stated) | 4% | -22% | u | -7% | x
